“And” between values parts separate entries of the source, which are not always exact repeats. Identical values can stand only once. Out of some 5,500 compounds screened, about 2,000 (36%) were called active. Another 18% or so got no clear call; they are omitted. Rule as the data show it: active = normalized growth mostly below about 0.91 (no sharp cut-off); inconclusive = no clear call, values can overlap the other calls; inactive = mostly above about 0.92. The list shows a part of the results.
Assay: chemical genetic growth profiling, strain panel (AID 1159580);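 also: tested at 20 µM; growth read once vehicle control cultures reached saturation at 30 °C; 1 = growth at the plate median or of vehicle wells; lower values mean less growth of the strain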
Settings: S. cerevisiae deletion strains, growth OD

Measured: normalized growth

COC(=O)C1=CCCN(C)C1
inactive: locus YAL013W, strain DEP1, active compounds read low 1 and 1.01 | locus YAL021C, strain ccr4, active compounds read low 1.03 | locus YAL026C, strain drs2, active compounds read low 1.02 | locus YAL030W, strain snc1, active compounds read low 1 | locus YAL040C, strain CLN3, active compounds read low 0.997 | locus YBL061C, strain skt5, active compounds read low 1.02 | locus YBR009C, strain hhf1, active compounds read low 0.986 | locus YBR021W, strain FUR4, active compounds read low 1 | locus YBR023C, strain chs3, active compounds read low 1.02 | locus YBR171W, strain sec66, active compounds read low 1.02 | locus YBR229C, strain ROT2, active compounds read low 0.954 | locus YBR231C, strain swc5, active compounds read low 0.999 | locus YBR279W, strain paf1, active compounds read low 1.02 | locus YCL011C, strain gbp2, active compounds read low 1.01 | locus YCL016C, strain dcc1, active compounds read low 1.02 | locus YCL029C, strain bik1, active compounds read low 0.983 | locus YCL069W, strain vba3, active compounds read low 0.988 | locus YCR088W, strain abp1, active compounds read low 1.01 | locus YDL005C, strain med2, active compounds read low 0.998 | locus YDL035C, strain GPR1, active compounds read low 0.993 | locus YDL040C, strain nat1, active compounds read low 0.993 | locus YDL074C, strain BRE1, active compounds read low 0.99 | locus YDL101C, strain DUN1, active compounds read low 0.976 | locus YDL134C, strain PPH21, active compounds read low 0.969 | locus YDL185W, strain tfp1, active compounds read low 0.992 | locus YDL192W, strain arf1, active compounds read low 0.983 | locus YDR001C, strain nth1, active compounds read low 1 | locus YDR069C, strain doa4, active compounds read low 0.993 | locus YDR101C, strain arx1, active compounds read low 0.989 | locus YDR137W, strain rgp1, active compounds read low 1.02 | locus YDR150W, strain NUM1, active compounds read low 0.973 and 1.01 | locus YDR159W, strain sac3, active compounds read low 0.94 | locus YDR162C, strain NBP2, active compounds read low 0.991 | locus YDR195W, strain ref2 0.956 | locus YDR297W, strain sur2, active compounds read low 1 | locus YDR318W, strain mcm21, active compounds read low 0.99 | locus YDR334W, strain swr1, active compounds read low 1 | locus YDR335W, strain msn5, active compounds read low 1.02 | locus YDR388W, active compounds read low 0.994 | locus YDR392W, strain spt3, active compounds read low 0.977 | locus YDR502C, strain sam2, active compounds read low 1 | locus YEL003W, strain gim4, active compounds read low 0.997 | locus YEL037C, strain rad23, active compounds read low 1.02 | locus YEL061C, strain CIN8 (second series), active compounds read low 0.988 | locus YEL061C, strain CIN8, active compounds read low 0.991 | locus YER002W, strain NOP16, active compounds read low 0.986 | locus YER015W, strain faa2, active compounds read low 1 | locus YER016W, strain bim1, active compounds read low 1.02 | locus YER110C, active compounds read low 0.969 | locus YER111C, strain swi4, active compounds read low 1.01 | locus YER155C, strain BEM2 (second series), active compounds read low 0.984 | locus YER155C, strain BEM2, active compounds read low 1.02 | locus YER167W, strain BCK2, active compounds read low 0.995 | locus YFR010W, strain ubp6, active compounds read low 0.984 | locus YGL078C, strain dbp3, active compounds read low 0.988 | locus YGL086W, strain mad1, active compounds read low 0.994 | locus YGL167C, strain pmr1, active compounds read low 1.01 | locus YGL173C, strain kem1, active compounds read low 0.976 | locus YGL227W, strain vid30, active compounds read low 0.998 | locus YGL240W, strain doc1, active compounds read low 0.974 | locus YGL248W, strain PDE1, active compounds read low 0.978 | locus YGL253W, strain hxk2, active compounds read low 1.02 | locus YGR078C, strain PAC10, active compounds read low 0.991 | locus YGR135W, strain pre9, active compounds read low 0.983 | locus YGR229C, strain SMI1, active compounds read low 1 | locus YGR252W, strain gcn5, active compounds read low 0.945 | locus YHR013C, strain ard1, active compounds read low 1.03 | locus YHR027C, strain rpn1, active compounds read low 0.996 | locus YHR030C, strain SLT2, active compounds read low 0.986 and 0.989 | locus YHR079C, strain IRE1 (second series), active compounds read low 0.994 | locus YHR079C, strain IRE1, active compounds read low 1.05 | locus YHR094C, strain hxt1, active compounds read low 0.996 | locus YHR129C, strain ARP1, active compounds read low 0.993 | locus YHR142W, strain chs7, active compounds read low 1.03 | locus YHR200W, strain rpn10, active compounds read low 0.989 | locus YIL066C, strain RNR3, active compounds read low 0.982 | locus YIL073C, strain SPO22, active compounds read low 0.935 | locus YIL125W, strain kgd1, active compounds read low 0.995 | locus YIR030C, strain dcg1, active compounds read low 0.98 | locus YJL092W, strain hpr5, active compounds read low 1.01 | locus YJL095W, strain BCK1 (second series), active compounds read low 1.01 | locus YJL095W, strain BCK1, active compounds read low 1.02 and 1 | locus YJL115W, strain asf1, active compounds read low 1.02 | locus YJL129C, strain trk1, active compounds read low 1.04 | locus YJL134W, strain LCB3, active compounds read low 0.985 | locus YJL154C, strain vps35, active compounds read low 0.996 | locus YJL164C, strain tpk1, active compounds read low 0.998 | locus YJL166W, strain qcr8, active compounds read low 0.998 | locus YJL168C, strain set2, active compounds read low 1 | locus YJL187C, strain SWE1 (second series), active compounds read low 0.973 | locus YJR043C, strain POL32, active compounds read low 1 | locus YJR066W, strain TOR1, active compounds read low 0.968 | locus YJR075W, strain HOC1, active compounds read low 0.99 and 1.01 | locus YKL009W, strain mrt4, active compounds read low 0.999

— PubChem BioAssay AID1159580 (chemical genetic matrix, 2015)
